Test results published in PubChem BioAssay AID1159580 (chemical genetic matrix, 2015).
Out of some 5,500 compounds screened, about 2,000 (36%) were called active. Not shown: some 18% with an inconclusive outcome. No stated cut-off is given here; in the data, active means normalized growth mostly below about 0.91 (no sharp cut-off); inconclusive means no clear call, values can overlap the other calls; inactive means mostly above about 0.92. This is one part of the list.

Test: chemical genetic growth profiling, strain panel (AID 1159580);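 further: tested at 20 µM; growth read once vehicle control cultures reached saturation at 30 °C; 1 = growth at the plate median or of vehicle wells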
Details: growth OD

Measured: normalized growth

CC[C@@H](CO)NC(=O)[C@@H]1C=C2c3cccc4[nH]cc(c34)C[C@H]2N(C)C1
inactive: S. cerevisiae deletion strains, locus YKL009W, strain mrt4, stronger effect = lower value 0.999 | S. cerevisiae deletion strains, locus YKL068W, stronger effect = lower value 0.996 | S. cerevisiae deletion strains, locus YKL085W, strain MDH1 (second series), stronger effect = lower value 1.02 | S. cerevisiae deletion strains, locus YKL085W, strain MDH1, stronger effect = lower value 1.02 | S. cerevisiae deletion strains, locus YKL160W, strain elf1, stronger effect = lower value 0.982 | S. cerevisiae deletion strains, locus YKL190W, strain CNB1, stronger effect = lower value 0.997 | S. cerevisiae deletion strains, locus YKR001C, strain vps1, stronger effect = lower value 0.947 | S. cerevisiae deletion strains, locus YKR026C, strain gcn3, stronger effect = lower value 1 | S. cerevisiae deletion strains, locus YKR091W, strain srl3, stronger effect = lower value 0.997 | S. cerevisiae deletion strains, locus YLL001W, strain dnm1, stronger effect = lower value 0.982 | S. cerevisiae deletion strains, locus YLL026W, stronger effect = lower value 0.986 | S. cerevisiae deletion strains, locus YLL041C, strain sdh2, stronger effect = lower value 1 | S. cerevisiae deletion strains, locus YLR027C, strain aat2, stronger effect = lower value 0.993 | S. cerevisiae deletion strains, locus YLR039C, strain RIC1, stronger effect = lower value 1.04 | S. cerevisiae deletion strains, locus YLR058C, strain SHM2, stronger effect = lower value 0.989 | S. cerevisiae deletion strains, locus YLR102C, strain apc9, stronger effect = lower value 0.985 | S. cerevisiae deletion strains, locus YLR113W, strain HOG1, stronger effect = lower value 1.03 | S. cerevisiae deletion strains, locus YLR221C, strain rsa3, stronger effect = lower value 0.999 | S. cerevisiae deletion strains, locus YLR258W, strain gsy2, stronger effect = lower value 1 | S. cerevisiae deletion strains, locus YLR262C, strain YPT6 (second series), stronger effect = lower value 0.991 | S. cerevisiae deletion strains, locus YLR262C, strain YPT6, stronger effect = lower value 1.06 | S. cerevisiae deletion strains, locus YLR268W, strain sec22, stronger effect = lower value 0.985 | S. cerevisiae deletion strains, locus YLR320W, strain mms22, stronger effect = lower value 0.98 | S. cerevisiae deletion strains, locus YLR330W, strain CHS5, stronger effect = lower value 0.992 | S. cerevisiae deletion strains, locus YLR342W, strain FKS1 (second series), stronger effect = lower value 0.983 | S. cerevisiae deletion strains, locus YLR342W, strain FKS1, stronger effect = lower value 0.982 | S. cerevisiae deletion strains, locus YLR357W, strain rsc2, stronger effect = lower value 0.978 | S. cerevisiae deletion strains, locus YLR370C, strain arc18, stronger effect = lower value 1 | S. cerevisiae deletion strains, locus YLR371W, strain rom2, stronger effect = lower value 0.986 | S. cerevisiae deletion strains, locus YLR384C, strain iki3, stronger effect = lower value 0.997 | S. cerevisiae deletion strains, locus YLR418C, strain cdc73, stronger effect = lower value 0.926 | S. cerevisiae deletion strains, locus YML016C, strain PPZ1, stronger effect = lower value 0.978 | S. cerevisiae deletion strains, locus YML032C, strain rad52, stronger effect = lower value 0.971 | S. cerevisiae deletion strains, locus YML120C, strain ndi1, stronger effect = lower value 1.01 | S. cerevisiae deletion strains, locus YML124C, strain tub3, stronger effect = lower value 0.987 | S. cerevisiae deletion strains, locus YMR058W, strain fet3, stronger effect = lower value 0.99 | S. cerevisiae deletion strains, locus YMR078C, strain ctf18, stronger effect = lower value 0.996 | S. cerevisiae deletion strains, locus YMR125W, strain sto1, stronger effect = lower value 1.01 | S. cerevisiae deletion strains, locus YMR129W, stronger effect = lower value 1 | S. cerevisiae deletion strains, locus YMR205C, strain PFK2, stronger effect = lower value 0.993 | S. cerevisiae deletion strains, locus YMR223W, strain ubp8, stronger effect = lower value 0.961 | S. cerevisiae deletion strains, locus YMR231W, strain pep5, stronger effect = lower value 0.992 | S. cerevisiae deletion strains, locus YMR263W, strain SAP30, stronger effect = lower value 1.01 | S. cerevisiae deletion strains, locus YMR307W, strain GAS1, stronger effect = lower value 0.972 | S. cerevisiae deletion strains, locus YNL067W, strain RPL9B, stronger effect = lower value 1.04 | S. cerevisiae deletion strains, locus YNL071W, strain lat1, stronger effect = lower value 1 | S. cerevisiae deletion strains, locus YNL128W, strain TEP1, stronger effect = lower value 1.01 | S. cerevisiae deletion strains, locus YNL153C, strain GIM3, stronger effect = lower value 1.02 | S. cerevisiae deletion strains, locus YNL183C, strain NPR1, stronger effect = lower value 0.978 | S. cerevisiae deletion strains, locus YNL209W, strain ssb2, stronger effect = lower value 1 | S. cerevisiae deletion strains, locus YNL233W, strain BNI4, stronger effect = lower value 0.983 | S. cerevisiae deletion strains, locus YNL248C, strain rpa49, stronger effect = lower value 1 | S. cerevisiae deletion strains, locus YNL250W, strain rad50, stronger effect = lower value 0.978 | S. cerevisiae deletion strains, locus YNL271C, strain bni1, stronger effect = lower value 0.981 | S. cerevisiae deletion strains, locus YNL298W, strain CLA4, stronger effect = lower value 0.999 | S. cerevisiae deletion strains, locus YNL307C, strain MCK1, stronger effect = lower value 0.973 | S. cerevisiae deletion strains, locus YNL322C, strain KRE1 (second series), stronger effect = lower value 0.993 | S. cerevisiae deletion strains, locus YNL322C, strain KRE1, stronger effect = lower value 0.997 | S. cerevisiae deletion strains, locus YNR049C, strain mso1, stronger effect = lower value 0.999 | S. cerevisiae deletion strains, locus YNR052C, strain pop2, stronger effect = lower value 0.996 | S. cerevisiae deletion strains, locus YOL006C, strain TOP1, stronger effect = lower value 1.03 | S. cerevisiae deletion strains, locus YOL012C, strain htz1 0.998 | S. cerevisiae deletion strains, locus YOL147C, strain pex11, stronger effect = lower value 0.994 | S. cerevisiae deletion strains, locus YOR001W, strain rrp6, stronger effect = lower value 0.992 | S. cerevisiae deletion strains, locus YOR061W, strain CKA2, stronger effect = lower value 0.991 | S. cerevisiae deletion strains, locus YOR069W, strain VPS5, stronger effect = lower value 0.986 | S. cerevisiae deletion strains, locus YOR070C, strain gyp1, stronger effect = lower value 1 | S. cerevisiae deletion strains, locus YOR080W, strain dia2, stronger effect = lower value 0.994 | S. cerevisiae deletion strains, locus YOR083W, strain WHI5, stronger effect = lower value 0.963 | S. cerevisiae deletion strains, locus YOR106W, strain vam3, stronger effect = lower value 0.993 | S. cerevisiae deletion strains, locus YOR136W, strain idh2, stronger effect = lower value 0.986 | S. cerevisiae deletion strains, locus YOR144C, strain elg1, stronger effect = lower value 0.984 | S. cerevisiae deletion strains, locus YOR184W, strain ser1, stronger effect = lower value 0.966 | S. cerevisiae deletion strains, locus YOR231W, strain MKK1, stronger effect = lower value 1.03 | S. cerevisiae deletion strains, locus YOR265W, strain rbl2, stronger effect = lower value 1.01 | S. cerevisiae deletion strains, locus YOR270C, strain vph1, stronger effect = lower value 1.03 | S. cerevisiae deletion strains, locus YOR290C, strain snf2, stronger effect = lower value 1 | S. cerevisiae deletion strains, locus YOR316C, strain cot1, stronger effect = lower value 0.987 | S. cerevisiae deletion strains, locus YPL051W, strain arl3, stronger effect = lower value 0.992 | S. cerevisiae deletion strains, locus YPL055C, strain LGE1, stronger effect = lower value 1.07 | S. cerevisiae deletion strains, locus YPL078C, strain atp4, stronger effect = lower value 0.98 | S. cerevisiae deletion strains, locus YPL106C, strain sse1, stronger effect = lower value 0.981 | S. cerevisiae deletion strains, locus YPL240C, strain hsp82, stronger effect = lower value 0.995 | S. cerevisiae deletion strains, locus YPL241C, strain CIN2, stronger effect = lower value 0.997 | S. cerevisiae deletion strains, locus YPL256C, strain CLN2, stronger effect = lower value 1.1 | S. cerevisiae deletion strains, locus YPR119W, strain clb2, stronger effect = lower value 0.989 | S. cerevisiae deletion strains, locus YPR141C, strain kar3, stronger effect = lower value 0.992 | S. cerevisiae deletion strains, locus YPR163C, strain tif3, stronger effect = lower value 0.987 | S. cerevisiae deletion strains, locus YPR167C, strain met16, stronger effect = lower value 0.987 | S. cerevisiae deletion strains, strain wtn01, stronger effect = lower value 0.975 | S. cerevisiae strains, strain wild type, stronger effect = lower value 0.982
